Our source for the Percent Effect values is ChEMBL document CHEMBL3988442, “University of Dundee, Small-Polar-MMV Screening Library” (2021).

SMILES strings stand for the structures.

The assay concerns the target T1, Aspartate--tRNA(Asp/Asn) ligase (Mycobacterium tuberculosis (strain ATCC 25618 / H37Rv)) (UniProt P9WFW3).
T1 sequence (whole entry): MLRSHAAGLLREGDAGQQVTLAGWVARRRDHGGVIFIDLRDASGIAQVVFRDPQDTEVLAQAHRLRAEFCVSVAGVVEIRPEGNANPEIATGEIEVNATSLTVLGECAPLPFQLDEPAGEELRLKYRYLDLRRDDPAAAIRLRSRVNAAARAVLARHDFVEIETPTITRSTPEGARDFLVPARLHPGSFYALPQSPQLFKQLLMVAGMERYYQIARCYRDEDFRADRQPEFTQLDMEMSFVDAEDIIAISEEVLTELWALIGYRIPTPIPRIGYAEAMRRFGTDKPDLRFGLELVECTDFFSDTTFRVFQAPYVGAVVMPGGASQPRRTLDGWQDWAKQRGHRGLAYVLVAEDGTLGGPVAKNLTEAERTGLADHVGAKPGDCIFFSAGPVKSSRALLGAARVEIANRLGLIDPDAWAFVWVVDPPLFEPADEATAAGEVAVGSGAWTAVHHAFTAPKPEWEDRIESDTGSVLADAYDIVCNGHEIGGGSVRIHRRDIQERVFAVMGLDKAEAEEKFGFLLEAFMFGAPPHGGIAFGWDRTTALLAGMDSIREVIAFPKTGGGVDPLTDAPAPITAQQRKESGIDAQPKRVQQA
In words: Assay for Asp RNA synthetase-1 from Mycobacterium tuberculosis. Format: functional. Set-up: scale not given: in the data most compounds retested in dose-response had high values. The conditions noted are these: 30 µM.
Regarding `Cc1ccc(NC2CCN(C(=O)Cc3csc(C)n3)CC2)nn1`, the Percent Effect was determined as 4.42%.
The result for `CCC(=O)N1CCC(Cc2ccccc2-c2ccccc2)(C(N)=O)C1` (stereo not given) reads -7.87%; that for `COc1cc(CNC(=O)Nc2cc(C(F)(F)F)c[nH]c2=O)ccn1`, -3.59%.
Consider `CC(CCc1ccco1)NC(=O)Nc1cc(C(F)(F)F)c[nH]c1=O` (stereo not given), for which the Percent Effect came to 0.141%.
Consider `CC(C)CN1CCC2(CCN(Cc3ccsc3)CC2)C1=O`, for which the Percent Effect is -5.3%.
`OC(CNCCn1cccn1)c1ccc2c(c1)OCCO2` (stereo not given): the Percent Effect was -4.48%.
Take `CC(C)C(C(=O)N1CCC(N(C)c2cccnn2)CC1)n1cncn1` (stereo not given): the Percent Effect was -3.21%.
As for `Cc1cc(S(=O)(=O)Nc2cccc(-n3cccc3)c2)sc1C(=O)O`, the Percent Effect came to 7.63%.
To `COc1ccc(NC(=O)Cn2nc(C)c(C)cc2=O)cc1OC` belongs -0.123%; to `Cn1cc(CN2CCc3nc(-c4ccccn4)nc(O)c3C2)cn1`, -5.28%; to `Cc1ccccc1OCCC(=O)OC(C)C(=O)Nc1sccc1C(N)=O` (stereo not given), -2.83%.
As for `CC(=O)N1CCC2(CC1)COCCN2CCN(C)C`, the Percent Effect is 0.524%.
To `CCN1CCn2c(C)cnc2C12CCN(C(=O)CC(C)C)CC2` belongs 1.31%; to `O=C(c1ccn(-c2ccccc2Cl)n1)N1CCSCC1`, 1.45%; to `CC(Cn1cccn1)NC(=O)CCc1ccc(S(N)(=O)=O)cc1` (stereo not given), -2.91%.
Turning to `CCc1noc(C(C)N(C)CC(=O)Nc2ccc(C)cc2)n1` (stereo not given), the Percent Effect was 1.52%.
For the compound `CC(C)OCCN(C)C(C)c1cccc(S(N)(=O)=O)c1` (stereo not given), the Percent Effect was -3.29%.
As for `CC(C)c1nc(C(=O)NCCn2ccnc2)nn1-c1cccc(F)c1`, the Percent Effect is -3.06%.
Take `O=C(CC1CC1)N1C[C@@H]2CCN(c3cnccn3)C[C@@H]2C1`: the Percent Effect was -5.94%.
Take `c1cncc(COCc2nnc3n2CCN(Cc2ccoc2)C3)c1`: the Percent Effect was -0.0297%.
